Laboratory results reported in PubChem BioAssay AID1159580 (chemical genetic matrix, 2015).
The whole screen tested about 5,500 compounds, of which about 2,000 (36%) were called active. Inconclusive results (about 18%) are left out. Cut-off read from the data, not from the text of the source: active = normalized growth mostly below about 0.91 (no sharp cut-off); inconclusive = no clear call, values can overlap the other calls; inactive = mostly above about 0.92. The list shows a part of the results.

Assay: chemical genetic growth profiling, strain panel (AID 1159580);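 note: tested at 20 µM; growth read once vehicle control cultures reached saturation at 30 °C; 1 = growth at the plate median or of vehicle wells; lower values mean less growth of the strain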
Conditions: S. cerevisiae deletion strains, growth OD

Measured: normalized growth

COc1ccc(C(=O)/C=C/c2ccccc2)cc1
inactive: locus YJR066W, strain TOR1, hits give low values 0.841 | locus YKL068W, hits give low values 0.983 | locus YKL085W, strain MDH1 (second series), hits give low values 0.974 | locus YKL085W, strain MDH1, hits give low values 0.974 | locus YKL190W, strain CNB1, hits give low values 1.01 | locus YKR026C, strain gcn3, hits give low values 0.983 | locus YKR091W, strain srl3, hits give low values 0.982 | locus YLL026W, hits give low values 0.971 | locus YLL041C, strain sdh2, hits give low values 0.999 | locus YLR039C, strain RIC1, hits give low values 0.792 | locus YLR058C, strain SHM2, hits give low values 0.899 | locus YLR102C, strain apc9, hits give low values 0.964 | locus YLR258W, strain gsy2, hits give low values 0.936 | locus YLR357W, strain rsc2, hits give low values 0.957 | locus YLR370C, strain arc18, hits give low values 0.978 | locus YLR384C, strain iki3, hits give low values 0.969 | locus YML016C, strain PPZ1, hits give low values 0.947 | locus YML120C, strain ndi1, hits give low values 0.954 | locus YML124C, strain tub3, hits give low values 0.958 | locus YMR129W, hits give low values 0.985 | locus YMR231W, strain pep5, hits give low values 1 | locus YMR307W, strain GAS1, hits give low values 0.939 | locus YNL067W, strain RPL9B, hits give low values 0.954 | locus YNL128W, strain TEP1, hits give low values 0.922 | locus YNL183C, strain NPR1, hits give low values 0.838 | locus YNL209W, strain ssb2, hits give low values 0.968 | locus YNL250W, strain rad50, hits give low values 0.958 | locus YNL271C, strain bni1, hits give low values 0.92 | locus YNL322C, strain KRE1 (second series), hits give low values 0.917 | locus YNR049C, strain mso1, hits give low values 0.995 | locus YNR052C, strain pop2, hits give low values 0.941 | locus YOL006C, strain TOP1, hits give low values 0.664 | locus YOL012C, strain htz1 0.771 | locus YOR001W, strain rrp6, hits give low values 0.905 | locus YOR061W, strain CKA2, hits give low values 0.981 | locus YOR069W, strain VPS5, hits give low values 0.958 | locus YOR070C, strain gyp1, hits give low values 0.928 | locus YOR080W, strain dia2, hits give low values 0.981 | locus YOR136W, strain idh2, hits give low values 0.939 | locus YOR265W, strain rbl2, hits give low values 0.994 | locus YOR316C, strain cot1, hits give low values 0.966 | locus YPL240C, strain hsp82, hits give low values 0.954 | locus YPR119W, strain clb2, hits give low values 0.964 | locus YPR141C, strain kar3, hits give low values 0.965
active: locus YJL187C, strain SWE1, hits give low values 0.917 | locus YKL009W, strain mrt4, hits give low values 0.834 | locus YKL160W, strain elf1, hits give low values 0.878 | locus YKR001C, strain vps1, hits give low values 0.783 | locus YLL001W, strain dnm1, hits give low values 0.898 | locus YLR027C, strain aat2, hits give low values 0.846 | locus YLR113W, strain HOG1, hits give low values 0.628 | locus YLR221C, strain rsa3, hits give low values 0.809 | locus YLR262C, strain YPT6 (second series), hits give low values 0.855 | locus YLR268W, strain sec22, hits give low values 0.818 | locus YLR320W, strain mms22, hits give low values 0.525 | locus YLR330W, strain CHS5, hits give low values 0.854 | locus YLR342W, strain FKS1, hits give low values 0.839 | locus YLR371W, strain rom2, hits give low values 0.796 | locus YLR418C, strain cdc73, hits give low values 0.358 | locus YML032C, strain rad52, hits give low values 0.746 | locus YMR058W, strain fet3, hits give low values 0.803 | locus YMR078C, strain ctf18, hits give low values 0.73 | locus YMR125W, strain sto1, hits give low values 0.856 | locus YMR205C, strain PFK2, hits give low values 0.707 | locus YMR223W, strain ubp8, hits give low values 0.852 | locus YNL071W, strain lat1, hits give low values 0.307 | locus YNL233W, strain BNI4, hits give low values 0.777 | locus YNL248C, strain rpa49, hits give low values 0.687 | locus YNL298W, strain CLA4, hits give low values 0.858 | locus YNL307C, strain MCK1, hits give low values 0.239 | locus YOL147C, strain pex11, hits give low values 0.752 | locus YOR083W, strain WHI5, hits give low values 0.86 | locus YOR106W, strain vam3, hits give low values 0.823 | locus YOR144C, strain elg1, hits give low values 0.897 | locus YOR184W, strain ser1, hits give low values 0.43 | locus YOR231W, strain MKK1, hits give low values 0.757 | locus YOR270C, strain vph1, hits give low values 0.613 | locus YOR290C, strain snf2, hits give low values 0.792 | locus YPL051W, strain arl3, hits give low values 0.868 | locus YPL078C, strain atp4, hits give low values 0.799 | locus YPL106C, strain sse1, hits give low values 0.76 | locus YPL256C, strain CLN2, hits give low values 0.74 | locus YPR163C, strain tif3, hits give low values 0.432 | locus YPR167C, strain met16, hits give low values 0.889 | strain wtn01, hits give low values 0.811
